Source: the supplement of paper PMC10849652
The full data set covers some 8,800 targets. This sample favours those with a hit. About 0.5% of all pairs of compound and target were hits.

Columns and labels:
Test in all cases: log2 fold change, soluble protein after heating vs DMSO (PISA); higher = thermal stabilisation; K562 lysate, 10 uM; active = over 0.2 and 3.5 SD of the protein, either way, in both replicates (recomputed)
erlotinib = compound: C#Cc1cccc(Nc2ncnc3cc(OCCOC)c(OCCOC)cc23)c1 [erlotinib]
Method in brief: (§1)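 A 30 min treatment with 10 μM compound was applied to crude K562 extract at 1 mg/mL protein in PBS pH 7.4 with 1 mM MgCl2. Heating for 3 min spanned 48°C-58°C, after which aliquots were pooled, adjusted to 0.5% NP-40 at 4°C and spun at 21,000xg for 90 min. TMTpro 16plex LC-MS/MS of the supernatant, with channel sums equalised, gave values recorded as log-two fold change in thermal stability against solvent controls, from duplicates.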

[1] = compound: C/C(=N\NC(=O)C1=CC(=CC=C1)S(=O)(=O)N2CCOCC2)/C3=C(C=CC(=C3)Cl)O
Method in brief: as §1

[2] = compound: C1=CC(=CC=C1C2=NC3=C(N2)C=C(C=C3)C(=O)N)OC4=CC=C(C=C4)Cl
Method in brief: as §1

[3] = compound: C1=CC2=C(C=CC(=C2)/C=C\3/C(=O)NC(=NCC4=CC=CS4)S3)N=C1
Method in brief: as §1

[4] = compound: C1=CC2=NC=CN=C2C=C1/C=C/3\C(=O)NC(=O)S3
Method in brief: as §1

[5] = compound: C1=CC=C(C=C1)C2=NC(=C(N2)C3=CC=NC=C3)C4=CC(=C(C=C4)Cl)O
Method in brief: as §1

[6] = compound: C1=CC=C2C(=C1)C3=NNC4=CC=CC(=C43)C2=O
Method in brief: as §1

[7] = compound: C1CCN(C1)C(=O)NC2=CC=CC(=C2)NC3=NC=C(C(=N3)NCCC4=CN=CN4)Br
Method in brief: as §1

[8] = compound: C1CN(CCC1(CC2=CC=C(C=C2)Cl)N)C3=NC=NC4=C3C=CN4
Method in brief: as §1

IRAK-1-4 Inhibitor I = compound: C1COCCN1CCN2C3=CC=CC=C3N=C2NC(=O)C4=CC(=CC=C4)[N+](=O)[O-] [IRAK-1-4 Inhibitor I]
Method in brief: as §1

ibrutinib = compound: C=CC(=O)N1CCC[C@@H](n2nc(-c3ccc(Oc4ccccc4)cc3)c3c(N)ncnc32)C1 [ibrutinib]
Method in brief: as §1

[9] = compound: CC(=O)c1cnc2ccc(-c3cc(Cl)c(O)c(Cl)c3)nc2c1N[C@H]1CC[C@H](CN(C)C)CC1
Method in brief: as §1

ralimetinib = compound: CC(C)(C)Cn1c(N)nc2ccc(-c3[nH]c(C(C)(C)C)nc3-c3ccc(F)cc3)nc21 [ralimetinib]
Method in brief: as §1

[10] = compound: CC(C)(O)CC(=O)NCCn1ccc2ncnc(Nc3ccc(Oc4cccc(C(F)(F)F)c4)c(Cl)c3)c21
Method in brief: as §1

[11] = compound: CC(C)C1=C2N=C(C=C(N2N=C1)NCC3=CC=CC=C3)NCCCCCCN
Method in brief: as §1

[12] = compound: CC1=C(C(CC(=O)N1)C2=CC=C(C=C2)C(F)(F)F)C(=O)NC3=C(C=C4C(=C3)C=NN4)F
Method in brief: as §1

[13] = compound: CC1=C(C2=C(C=C1)C(=O)C3=CC=CC=C3N2CCCN)C
Method in brief: as §1

[14] = compound: CC1=C(C=C(C=C1)NC(=O)C2=CC(=CC=C2)C(C)(C)C#N)NC3=CC4=C(C=C3)N=CN(C4=O)C
Method in brief: as §1

[15] = compound: CC1=C(C=C(C=C1)NC(=O)C2=CC(=CC=C2)N(C)C)NC(=O)C3=CC=C(C=C3)O
Method in brief: as §1

[16] = compound: CC1=CC=C(C=C1)SC2=C3C=C(SC3=CN=C2)C(=O)N
Method in brief: as §1

Measured: log2 fold change

ARAP1 (UniProt Q96P48)
inactive: erlotinib 0.003 | [1] -0.164 | [2] -0.041 | [3] 0.024 | [4] 0.022 | [5] 0.022 | [6] 0.013 | [7] -0.01 | [8] -0.007 | IRAK-1-4 Inhibitor I 0.008 | ibrutinib -0.01 | [9] 0.002 | ralimetinib 0.016 | [10] 0.028 | [11] 0.003 | [12] 0.02 | [13] -0.01 | [14] 0.005 | [15] 0.057 | [16] 0.006

ANXA13 isoform 2 (UniProt P27216)
inactive: erlotinib -0.078 | [1] 0.111 | [2] -0.121 | [3] -0.019 | [4] -0.083 | [5] -0.029 | [6] 0.029 | IRAK-1-4 Inhibitor I -0.174 | ibrutinib 0.051 | [9] 0.092 | ralimetinib 0.022 | [10] 0.169 | [11] -0.057 | [12] -0.034 | [13] 0.062 | [14] 0.053 | [15] -0.001 | [16] 0.06

ARL13B (UniProt Q3SXY8)
UniProt Q3SXY8, sequence (Q3SXY8 whole entry, looked up): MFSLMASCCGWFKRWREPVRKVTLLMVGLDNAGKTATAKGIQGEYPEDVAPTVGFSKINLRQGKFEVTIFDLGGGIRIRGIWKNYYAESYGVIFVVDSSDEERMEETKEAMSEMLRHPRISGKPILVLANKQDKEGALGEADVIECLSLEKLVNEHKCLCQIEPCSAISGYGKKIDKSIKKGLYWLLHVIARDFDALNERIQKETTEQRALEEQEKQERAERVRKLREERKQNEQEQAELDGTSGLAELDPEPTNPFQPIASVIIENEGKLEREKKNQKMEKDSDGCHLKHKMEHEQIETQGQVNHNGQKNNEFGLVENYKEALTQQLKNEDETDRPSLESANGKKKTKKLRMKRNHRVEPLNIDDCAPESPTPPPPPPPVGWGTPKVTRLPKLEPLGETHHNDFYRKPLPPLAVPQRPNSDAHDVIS
inactive: erlotinib 0.043 | [1] 0.06 | [2] -0.195 | [3] -0.039 | [4] 0.118 | [5] -0.033 | [6] 0.094 | IRAK-1-4 Inhibitor I 0.038 | ibrutinib -0.001 | [9] -0.033 | ralimetinib 0.058 | [10] -0.032 | [11] 0.081 | [13] -0.002 | [14] 0.047 | [15] -0.068 | [16] 0.077

ABCA3 (UniProt Q99758)
inactive: erlotinib -0.022 | [1] -0.028 | [2] -0.033 | [3] 0.036 | [4] -0.096 | [5] 0.037 | [6] 0.211 | [7] -0.118 | [8] 0 | IRAK-1-4 Inhibitor I 0.114 | ibrutinib -0.036 | [9] -0.002 | ralimetinib -0.041 | [10] -0.13 | [11] -0.023 | [13] -0.112 | [14] 0.062 | [15] -0.028 | [16] 0.128

ALKBH1 (UniProt Q13686)
UniProt Q13686, sequence (Q13686 whole entry, looked up): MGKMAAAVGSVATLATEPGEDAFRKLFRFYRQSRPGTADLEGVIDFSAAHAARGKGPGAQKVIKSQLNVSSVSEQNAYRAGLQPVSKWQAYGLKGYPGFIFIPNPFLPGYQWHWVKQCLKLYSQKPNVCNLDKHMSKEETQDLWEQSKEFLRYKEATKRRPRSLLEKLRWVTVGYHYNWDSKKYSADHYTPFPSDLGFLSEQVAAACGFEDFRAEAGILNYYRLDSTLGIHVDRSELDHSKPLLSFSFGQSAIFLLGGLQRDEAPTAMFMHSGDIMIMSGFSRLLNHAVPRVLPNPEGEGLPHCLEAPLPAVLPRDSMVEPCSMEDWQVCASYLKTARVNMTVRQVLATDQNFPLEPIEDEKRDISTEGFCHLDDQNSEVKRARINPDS
inactive: erlotinib 0.033 | [1] -0.042 | [2] -0.02 | [3] 0.052 | [5] 0.024 | [6] -0.022 | [7] 0.211 | [8] 0.041 | IRAK-1-4 Inhibitor I -0.11 | ralimetinib 0.095 | [10] -0.1 | [11] 0.008 | [12] -0.003 | [13] -0.102 | [15] 0.093

AP5B1 (UniProt Q2VPB7)
UniProt Q2VPB7, sequence (Q2VPB7 whole entry, looked up): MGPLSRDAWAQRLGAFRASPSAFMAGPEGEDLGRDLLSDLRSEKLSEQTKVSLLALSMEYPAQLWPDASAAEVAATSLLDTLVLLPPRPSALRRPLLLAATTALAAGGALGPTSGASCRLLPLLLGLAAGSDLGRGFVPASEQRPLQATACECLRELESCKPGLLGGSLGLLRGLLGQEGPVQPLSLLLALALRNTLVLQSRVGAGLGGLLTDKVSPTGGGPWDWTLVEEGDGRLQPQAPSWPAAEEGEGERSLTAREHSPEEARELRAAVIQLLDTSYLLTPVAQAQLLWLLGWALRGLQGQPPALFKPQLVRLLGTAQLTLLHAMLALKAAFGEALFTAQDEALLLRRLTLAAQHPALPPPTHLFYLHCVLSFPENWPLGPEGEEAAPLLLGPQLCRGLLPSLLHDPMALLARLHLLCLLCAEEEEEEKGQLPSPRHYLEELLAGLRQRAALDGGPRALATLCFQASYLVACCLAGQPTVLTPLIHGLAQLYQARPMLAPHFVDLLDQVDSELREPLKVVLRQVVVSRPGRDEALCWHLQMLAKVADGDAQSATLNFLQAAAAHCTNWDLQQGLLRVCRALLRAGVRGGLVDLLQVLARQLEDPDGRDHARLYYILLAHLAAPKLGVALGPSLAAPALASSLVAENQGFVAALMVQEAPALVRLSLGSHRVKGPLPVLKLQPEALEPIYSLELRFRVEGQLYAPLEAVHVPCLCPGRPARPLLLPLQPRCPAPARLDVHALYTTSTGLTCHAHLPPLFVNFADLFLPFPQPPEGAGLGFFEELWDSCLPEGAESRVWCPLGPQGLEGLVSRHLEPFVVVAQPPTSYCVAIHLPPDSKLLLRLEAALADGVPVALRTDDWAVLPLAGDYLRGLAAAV
inactive: erlotinib 0.006 | [2] -0.05 | [4] -0.069 | [5] 0.014 | [7] 0.073 | [8] 0.046 | IRAK-1-4 Inhibitor I 0.03 | ibrutinib 0.112 | [9] -0.037 | ralimetinib -0.04 | [10] -0.072 | [11] 0.011 | [12] 0.021 | [13] -0.067 | [14] -0.08 | [15] 0.036 | [16] -0.006

ACVR1 (UniProt Q04771)
inactive: [4] 0.074 | ibrutinib -0.047 | [12] -0.152 | [13] -0.02

AGPAT2 (UniProt O15120)
UniProt O15120, sequence (O15120 whole entry, looked up): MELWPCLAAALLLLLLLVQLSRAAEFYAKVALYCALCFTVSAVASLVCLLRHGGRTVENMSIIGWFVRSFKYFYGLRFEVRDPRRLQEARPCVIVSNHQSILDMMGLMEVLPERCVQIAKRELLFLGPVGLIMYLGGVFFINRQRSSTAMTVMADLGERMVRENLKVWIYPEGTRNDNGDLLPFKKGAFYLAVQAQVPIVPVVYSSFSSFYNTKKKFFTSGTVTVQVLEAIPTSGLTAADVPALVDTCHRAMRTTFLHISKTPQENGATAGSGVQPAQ
inactive: erlotinib -0.032 | [1] -0.064 | [2] 0.013 | [3] 0.245 | [5] -0.114 | [6] 0.024 | [7] -0.038 | [8] 0.069 | IRAK-1-4 Inhibitor I -0.027 | ralimetinib 0.1 | [10] -0.071 | [11] 0.046 | [12] 0.03 | [14] -0.064 | [15] 0.013

ANKRD30B (UniProt Q9BXX2)
UniProt Q9BXX2, sequence (Q9BXX2 whole entry, looked up): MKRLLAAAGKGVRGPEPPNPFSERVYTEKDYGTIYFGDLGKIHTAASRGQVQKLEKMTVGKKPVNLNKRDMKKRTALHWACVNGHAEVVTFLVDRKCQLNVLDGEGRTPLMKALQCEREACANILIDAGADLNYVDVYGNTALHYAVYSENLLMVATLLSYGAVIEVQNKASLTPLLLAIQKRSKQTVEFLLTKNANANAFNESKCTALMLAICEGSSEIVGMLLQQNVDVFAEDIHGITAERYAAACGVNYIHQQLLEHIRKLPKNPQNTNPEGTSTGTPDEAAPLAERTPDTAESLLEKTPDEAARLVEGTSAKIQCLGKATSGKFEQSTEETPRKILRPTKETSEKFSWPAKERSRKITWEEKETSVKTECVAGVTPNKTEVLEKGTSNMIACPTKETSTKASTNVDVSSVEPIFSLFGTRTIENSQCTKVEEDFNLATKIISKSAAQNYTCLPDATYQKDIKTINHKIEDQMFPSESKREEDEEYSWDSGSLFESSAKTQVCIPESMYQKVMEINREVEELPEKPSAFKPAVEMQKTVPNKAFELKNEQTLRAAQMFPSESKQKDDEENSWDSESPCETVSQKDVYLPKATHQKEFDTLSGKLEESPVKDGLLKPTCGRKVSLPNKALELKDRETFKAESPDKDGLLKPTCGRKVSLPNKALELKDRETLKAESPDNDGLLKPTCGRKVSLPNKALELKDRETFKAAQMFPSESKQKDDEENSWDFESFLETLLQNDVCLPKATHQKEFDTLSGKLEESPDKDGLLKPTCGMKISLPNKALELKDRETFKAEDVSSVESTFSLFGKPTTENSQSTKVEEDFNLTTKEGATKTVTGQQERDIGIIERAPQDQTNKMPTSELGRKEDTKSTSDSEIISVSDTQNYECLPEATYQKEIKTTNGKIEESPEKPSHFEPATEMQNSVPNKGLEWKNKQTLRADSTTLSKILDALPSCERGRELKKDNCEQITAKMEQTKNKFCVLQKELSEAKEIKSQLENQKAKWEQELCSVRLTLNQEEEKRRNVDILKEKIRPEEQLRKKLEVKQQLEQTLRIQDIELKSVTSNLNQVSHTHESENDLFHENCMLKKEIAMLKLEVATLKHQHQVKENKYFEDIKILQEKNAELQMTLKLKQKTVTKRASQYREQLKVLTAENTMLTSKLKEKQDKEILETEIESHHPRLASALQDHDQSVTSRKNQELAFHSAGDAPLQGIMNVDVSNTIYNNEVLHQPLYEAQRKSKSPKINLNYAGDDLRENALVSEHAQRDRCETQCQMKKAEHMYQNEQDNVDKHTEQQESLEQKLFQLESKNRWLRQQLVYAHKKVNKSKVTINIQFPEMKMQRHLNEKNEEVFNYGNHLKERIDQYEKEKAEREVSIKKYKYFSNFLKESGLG
inactive: erlotinib 0.077 | [1] 0.106 | [2] -0.053 | [3] -0.115 | [4] 0.005 | [5] -0.032 | [6] -0.047 | [7] -0.006 | [8] 0.124 | IRAK-1-4 Inhibitor I 0.095 | ibrutinib -0.063 | [9] -0.086 | ralimetinib -0.007 | [10] -0.16 | [11] 0.038 | [12] -0.098 | [13] -0.064 | [15] 0.024 | [16] -0.167

ABHD13 (UniProt Q7L211)
UniProt Q7L211, sequence (Q7L211 whole entry, looked up): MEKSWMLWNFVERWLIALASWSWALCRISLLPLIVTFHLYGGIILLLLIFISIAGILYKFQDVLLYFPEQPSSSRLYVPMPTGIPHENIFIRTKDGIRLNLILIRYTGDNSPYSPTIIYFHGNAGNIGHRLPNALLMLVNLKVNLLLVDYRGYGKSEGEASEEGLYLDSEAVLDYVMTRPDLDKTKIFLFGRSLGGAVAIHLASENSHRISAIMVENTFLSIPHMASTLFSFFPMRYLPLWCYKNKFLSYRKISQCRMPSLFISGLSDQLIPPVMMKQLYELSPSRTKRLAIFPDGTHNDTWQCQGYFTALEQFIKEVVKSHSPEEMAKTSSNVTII
inactive: [1] 0.015 | [3] 0.021 | [4] 0.011 | [6] -0.071 | [7] 0.176 | [8] 0.04 | ibrutinib 0.041 | [9] -0.017 | [12] -0.028 | [13] 0.196 | [14] 0.03 | [16] 0.003

AGGF1 (UniProt Q8N302)
inactive: erlotinib -0.015 | [1] -0.056 | [2] 0.054 | [3] -0.19 | [4] -0.077 | [5] 0.018 | [6] 0.057 | [7] -0.038 | [8] -0.022 | IRAK-1-4 Inhibitor I 0.023 | ibrutinib 0.034 | [9] 0.077 | ralimetinib -0.014 | [10] -0.023 | [11] -0.017 | [12] -0.011 | [14] 0.034 | [15] -0.04 | [16] -0.341

AP3D1 isoform 2 (UniProt O14617)
UniProt O14617, sequence (O14617 whole entry, looked up): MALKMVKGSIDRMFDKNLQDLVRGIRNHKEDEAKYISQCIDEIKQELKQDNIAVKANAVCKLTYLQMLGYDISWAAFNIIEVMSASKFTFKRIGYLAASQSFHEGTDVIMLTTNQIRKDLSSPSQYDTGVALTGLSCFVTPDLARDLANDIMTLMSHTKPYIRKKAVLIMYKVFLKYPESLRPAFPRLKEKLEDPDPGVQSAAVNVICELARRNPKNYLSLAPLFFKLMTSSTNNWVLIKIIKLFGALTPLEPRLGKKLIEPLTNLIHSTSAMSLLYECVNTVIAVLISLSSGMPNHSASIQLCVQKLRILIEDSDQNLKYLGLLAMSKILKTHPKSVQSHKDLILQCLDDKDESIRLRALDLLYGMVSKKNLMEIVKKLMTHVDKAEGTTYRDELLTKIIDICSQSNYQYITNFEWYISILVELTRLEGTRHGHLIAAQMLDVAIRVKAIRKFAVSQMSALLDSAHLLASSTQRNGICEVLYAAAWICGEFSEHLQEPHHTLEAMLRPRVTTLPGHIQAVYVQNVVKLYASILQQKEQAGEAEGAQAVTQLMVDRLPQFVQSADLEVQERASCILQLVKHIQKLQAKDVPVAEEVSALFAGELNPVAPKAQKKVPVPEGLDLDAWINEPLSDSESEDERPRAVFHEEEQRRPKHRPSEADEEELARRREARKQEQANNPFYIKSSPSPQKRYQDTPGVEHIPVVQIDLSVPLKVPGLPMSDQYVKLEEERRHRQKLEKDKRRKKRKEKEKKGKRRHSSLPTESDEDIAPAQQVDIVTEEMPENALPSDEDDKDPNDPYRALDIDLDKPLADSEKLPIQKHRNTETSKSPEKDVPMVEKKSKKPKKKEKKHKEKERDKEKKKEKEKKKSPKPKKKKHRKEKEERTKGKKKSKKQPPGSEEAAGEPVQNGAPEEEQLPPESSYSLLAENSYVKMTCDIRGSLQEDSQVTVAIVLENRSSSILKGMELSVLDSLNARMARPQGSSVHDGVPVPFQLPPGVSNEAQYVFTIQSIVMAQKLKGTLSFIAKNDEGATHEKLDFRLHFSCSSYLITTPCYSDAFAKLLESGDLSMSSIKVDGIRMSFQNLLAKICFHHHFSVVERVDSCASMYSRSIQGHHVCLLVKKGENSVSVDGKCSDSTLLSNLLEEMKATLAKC
inactive: erlotinib 0.029 | [1] -0.082 | [2] -0.15 | [3] -0.162 | [6] -0.026 | [9] -0.085 | [11] 0.09 | [12] 0.127 | [16] 0.053

ACAT1, A0A5F9ZHJ0
inactive: [5] -0.128 | IRAK-1-4 Inhibitor I 0.075 | ralimetinib 0.034 | [10] -0.129 | [12] -0.106 | [15] 0.013

ANP32E isoform 3 (UniProt Q9BTT0)
inactive: [1] -0.079 | [3] -0.002 | [4] -0.011 | [6] 0.012 | [7] 0.075 | [8] -0.01 | ibrutinib -0.065
